{
  "source": "PubChem BioAssay (NCATS)",
  "note": "Inconclusive results are not listed. Where a call stands in place of a potency, no number is given. The source made the active and inactive calls. Calls follow the shape of the dose curve; as a rule, active = well fitted cell-killing curve with a large enough effect; inconclusive = small, poorly fitted or top-dose-only effect; inactive = flat fitted curve, though single readings scatter. Also: nearly all actives have a fitted effect of over 60% in size. Potency is read from the fitted curve at half-maximal effect.",
  "data": [
    {"assay": "Cell Viability - LYMP2-006 (AID 978);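 also: cells exposed to compound for 24 hours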", "settings": "LYMP2-006 lymphoblastoid cell viability, qHTS; series mostly up to 92.2 µM", "procedure,_shortened": "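Human lymphoblastoid cells (LYMP2-006), 2500/well in complete medium, were treated with compound for 24 hr at 37 C. Cellular ATP was read by CellTiter-Glo luminescence after 30 min, and AC50 values came from Hill-equation fits of concentration-response data.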", "values": [
      {"smiles": "CCCCC/C=C/C=C/C=O", "Potency": "50.1 µM (active)"},
      {"smiles": "Cc1ccc(C(=O)O)cc1", "Potency": "inactive"},
      {"smiles": "CCC(=O)/C=C/C1C(C)=CCCC1(C)C", "note": "(configuration not stated)", "Potency": "inactive"},
      {"smiles": "Nc1cccc(N)c1", "Potency": "inactive"},
      {"smiles": "CC(C)(C)OCC1CO1", "note": "(configuration not stated)", "Potency": "inactive"},
      {"smiles": "Cc1cc(C2(c3cc(C)c(O)cc3C)OS(=O)(=O)c3ccccc32)c(C)cc1O", "Potency": "inactive"},
      {"smiles": "Cc1ccccc1C(=O)O", "Potency": "inactive"},
      {"smiles": "CC(C)(C)OC=O", "Potency": "inactive"},
      {"smiles": "COc1cccc(N)c1", "Potency": "inactive"},
      {"smiles": "CCCCC(CC)CO", "note": "(configuration not stated)", "Potency": "inactive"},
      {"smiles": "COCCOC(=O)c1ccccc1C(=O)OCCOC", "Potency": "inactive"},
      {"smiles": "O=C(O)c1cccc([N+](=O)[O-])c1", "Potency": "inactive"},
      {"smiles": "CCCCCNCCCCC", "Potency": "inactive"},
      {"smiles": "CCCCOCCOCCSC#N", "Potency": "inactive"},
      {"smiles": "CC1(N)CCC(C(C)(C)N)CC1", "note": "(configuration not stated)", "Potency": "inactive"},
      {"smiles": "CCCCC(CC)CNCC(CC)CCCC", "note": "(configuration not stated)", "Potency": "inactive"},
      {"smiles": "O=[N+]([O-])c1ccc(Cl)cc1Cl", "Potency": "inactive"},
      {"smiles": "CC(O)COC(C)(C)C", "note": "(configuration not stated)", "Potency": "inactive"},
      {"smiles": "CC(C)C(C)C", "Potency": "inactive"},
      {"smiles": "O=C(O)c1ccc(CO)o1", "Potency": "inactive"},
      {"smiles": "Cc1ccc(C)o1", "Potency": "inactive"},
      {"smiles": "O=CNc1ccccc1", "Potency": "inactive"},
      {"smiles": "NS(=O)(=O)O", "Potency": "inactive"},
      {"smiles": "CC(=O)OCCC(C)C", "Potency": "inactive"},
      {"smiles": "Cc1cccc(Br)c1", "Potency": "inactive"},
      {"smiles": "CC(=O)c1ccccn1", "Potency": "inactive"},
      {"smiles": "CC1=C(/C=C/C(C)=C/C=C/C(C)=C\\C=O)C(C)(C)CCC1", "Potency": "50.1 µM (active)"}
    ]},
    {"assay": "Cell Viability - LYMP2-007 (AID 979);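 also: cells exposed to compound for 24 h before reading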", "settings": "LYMP2-007 lymphoblastoid cell viability; series mostly up to 92.2 µM", "procedure,_shortened": "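Cells are seeded at 2500 per well and rested 5 hr. Compounds are then added over a concentration series for 24 hr at 37 C. CellTiter-Glo is added for 30 min at room temperature before luminescence reading.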", "values": [
      {"smiles": "C=CCn1c(=O)n(CC=C)c(=O)n(CC=C)c1=O", "Potency": "inactive"},
      {"smiles": "Nc1nc(-c2ccccc2)cs1", "Potency": "inactive"},
      {"smiles": "O=C(O)c1ccccc1[N+](=O)[O-]", "Potency": "inactive"},
      {"smiles": "Nc1cccc(N)c1", "Potency": "inactive"},
      {"smiles": "CN(C)c1cccc(O)c1", "Potency": "inactive"},
      {"smiles": "O=C(O)c1ccc(C(=O)O)cc1", "Potency": "inactive"},
      {"smiles": "NCCCCCCN", "Potency": "inactive"},
      {"smiles": "Cc1ccccc1C(=O)O", "Potency": "inactive"},
      {"smiles": "CC(C)(C)OC=O", "Potency": "inactive"},
      {"smiles": "COc1cccc(N)c1", "Potency": "inactive"},
      {"smiles": "CCCCCNCCCCC", "Potency": "inactive"},
      {"smiles": "CCCCOCCOCCSC#N", "Potency": "inactive"},
      {"smiles": "CCCCC(CC)CNCC(CC)CCCC", "note": "(configuration not stated)", "Potency": "inactive"},
      {"smiles": "N#Cc1ccccc1", "Potency": "inactive"},
      {"smiles": "O=[N+]([O-])c1ccc(Cl)cc1Cl", "Potency": "inactive"},
      {"smiles": "C=CCCCCCCC=C", "Potency": "inactive"},
      {"smiles": "CCN(C(=O)N(CC)c1ccccc1)c1ccccc1", "Potency": "inactive"},
      {"smiles": "O=C(O)c1ccc(CO)o1", "Potency": "inactive"},
      {"smiles": "Cc1ccc(C)o1", "Potency": "inactive"},
      {"smiles": "O=CNc1ccccc1", "Potency": "inactive"},
      {"smiles": "CC(=O)OCCC(C)C", "Potency": "inactive"},
      {"smiles": "Cc1cccc(Br)c1", "Potency": "inactive"},
      {"smiles": "NC(=S)NNC(N)=S", "Potency": "inactive"},
      {"smiles": "Cc1cccc2cccnc12", "Potency": "inactive"},
      {"smiles": "CC1=C(/C=C/C(C)=C/C=C/C(C)=C\\C=O)C(C)(C)CCC1", "Potency": "50.1 µM (active)"}
    ]}
  ]
}
